This is a sample that favours compounds with a hit; in the whole collection about 21% have one here.
SARS PLpro yeast = SARS-CoV PLP inhibition in yeast. S. cerevisiae expressing SARS-CoV PLpro, growth rescue. Potency, µM (series often up to 32.9 µM), for the others: at the top dose activity, positive = growth rescue, usual class: activators. 330,000 compounds, 0.19% hits; also: potency is read from the fitted curve at half-maximal effect; 0% is about no effect; nearly all actives have a fitted effect of over 55% in size
Pf growth 96h = P. falciparum growth inhibition at 96 hour, primary screen for plastid delayed-death inhibitors; P. falciparum luciferase reporter growth, 96 h; Potency, µM (titrated, usually from 28.7 µM), for inactives: at the top dose activity change, negative = inhibition, actives largely listed as inhibitors; 320,000 compounds, 6.9% hits; active = well fitted inhibition curve with a large enough effect; inconclusive = small, poorly fitted or top-dose-only effect, or another doubt; inactive = no such curve, though single readings can be large or run the other way; also: potency is read from the fitted curve at half-maximal effect; % is scaled to controls: 0 for no effect and ±100 for the full control effect
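Plates of compound plus infected erythrocytes (2% hematocrit, 0.05% parasitemia final) incubate 96 hours, 37 C, 5% CO2. Detection reagent added; reduced luminescence from the parasites' luciferase reporter flags inhibition.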
NS1 function inh = influenza NS1 inhibition; Potency, µM (top dose mostly 46.1 µM), inactives show at the highest dose activity, positive = more growth; 270,000 compounds, 0.4% hits; AID 2326; also: potency is read from the fitted curve at half-maximal effect; actives are rising curves; nearly all actives have a fitted effect of over 50% in size
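OD600 was taken as the measure of yeast growth restored by compound in an NS1-expressing S. cerevisiae strain. Cells had been washed out of glucose medium and diluted 1:100 into galactose -URA medium, pH 6.0.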
Pf growth 48h = P. falciparum growth inhibition at 48 hours (one generation) | P. falciparum luciferase growth in erythrocytes, 48 h | Potency, µM (top dose mostly 28.7 µM), without a hit: top-dose activity change, negative = inhibition, hits mostly inhibitors | AID 504832 | 310,000 compounds, 5.9% hits; active = well fitted inhibition curve with a large enough effect; inconclusive = small, poorly fitted or top-dose-only effect, or another doubt; inactive = no such curve, though single readings can be large or run the other way; also: potency is read from the fitted curve at half-maximal effect; % is scaled to controls: 0 for no effect and ±100 for the full control effect
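Parasite viability was followed by luminescence of a genomically integrated firefly luciferase. Cultures held 0.1% parasitemia at 2% hematocrit (final), incubated under 5% CO2 at 37 C.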
Shiga inhibitor = Shiga toxin inhibition | Vero cells, Shiga toxin protein synthesis inhibition reporter | inhibition, % at 38.7 µM | 290,000 compounds, 9.2% hits; in the data active = inhibition mostly above about 28%, no sharp cut-off; inactive = mostly below about 43%; also: 0% is about no effect
Cycloheximide cs = counter-screen for Shiga toxin inhibitors: cycloheximide protein synthesis inhibition | cell reporter, cycloheximide protein synthesis inhibition counterscreen | max response, % | 300,000 compounds, 12% hits; in the data active = max response mostly above about 13%, no sharp cut-off; inactive = mostly below about 14%; also: read at 38.3 µM for the half of the compounds with a filed dose; 0% is about no effect
* marks the source's active call; other numbers are inactive results; i = inactive; ? = inconclusive; . = not tested or not shown; + = active, no number; [ ] = dose if it differs, or a comment. Unless noted, calls follow the shape of the full dose curve.

SMILES	SARS PLpro yeast	Pf growth 96h	NS1 function inh	Pf growth 48h	Shiga inhibitor	Cycloheximide cs
CCNc1nc(N2CCCC2)nc(N2CCCC2)n1	-1%	5%	-7%	12µM*	33	6
O=C(NC(=S)N1CCCC1)c1ccccc1Cl	-4%	-22%	8%	16%	-16	0
N#Cc1c(/N=C/c2ccc(Br)s2)sc2c1CCC2	-20%	333%	5%	316%	15*	25
CC(C)=CCC[C@](C)(O[C@@H]1O[C@H](CO)[C@@H](O)[C@H](O)[C@H]1O)[C@H]1CC[C@]2(C)[C@@H]1[C@H](O)C[C@@H]1[C@@]3(C)CC[C@H](O[C@@H]4O[C@H](CO)[C@@H](O)[C@H](O)[C@H]4O[C@@H]4O[C@H](CO)[C@@H](O)[C@H](O)[C@H]4O)C(C)(C)[C@@H]3[C@@H](O)C[C@]12C	.	.	.	.	-4	-3
Cc1cccc2c1NC(=O)C21N2CCCC2C(C(=O)c2ccc3ccccc3c2)C12C(=O)Nc1ccccc12 (stereo not given)	-2%	?	3%	?	20	16*
Cc1c(C(=O)NCc2ccccn2)oc2ccc(Br)cc12	6%	108%	.	54%	.	.
COc1ccc(C2/C=C\CN(C(=O)CC(C)(C)C)C(C)C(=O)N2Cc2ccc(F)cc2)cc1 (stereo not given)	.	.	.	.	-7	6
COC(=O)c1ccc(NC(=O)c2ccc(NC(=O)C3CCCO3)cc2)cc1 (stereo not given)	-2%	1%	.	?	-13	7
CN(CC(=O)Nc1ccccc1Cl)C(=O)COC(=O)CCN1C(=O)C2CC=CCC2C1=O (stereo not given)	1%	32%	.	39%	.	.
O=C(/C=C/c1cccs1)N1CCC2(CC1)Oc1ccc(F)cc1C(=O)C21CC(c2ccc(Cl)cc2)=NO1 (stereo not given)	1%	1.9µM*	6%	9.3µM*	9	3
Fc1ccc(-c2ccc(Nc3cccc(F)c3)nn2)cc1	0%	1%	-1%	?	51*	46*
Cc1ccc(-c2nc(-c3ccc(Cl)cc3)sc2CC(=O)O)c(C)c1	-1%	?	.	3%	7	28*
O=[N+]([O-])c1cc(S(=O)(=O)NCCN2CCOCC2)ccc1Sc1nnnn1-c1ccccc1	17%	?	5%	13µM*	10	16*
Cc1n(-c2ccccc2)c2ccc(Cl)cc2[n+]1CCO	0%	2%	1%	?	12	-6
Cc1cccc(OCC(=O)NC(=S)N2CCCc3ccccc32)c1	-2%	9.3µM*	15%	?	i	35*
COc1ccc(CNc2ncc(-c3ccc(F)cc3)n2C)cc1OC	1%	?	10%	-2%	.	-3
Cc1ccccc1CN(C)CC(=O)Nc1c(C)cccc1C(C)C	-2%	0%	.	-27%	-15	-8
FC(F)(F)C1=CC(c2ccc(Br)cc2)=NCCN1	-6%	6.6µM*	6%	?	-13	-3
Cc1ccccc1C(N)c1ccncc1 (stereo not given)	13%	5.9µM*	15%	31%	-3	-1
Cc1ccc(C(=O)NCC2CCCO2)cc1S(=O)(=O)N1CCCCC1 (stereo not given)	-6%	?	11%	-7%	3	-3
CCN(CC)CCOCCOC(=O)C1(c2ccccc2)CCCC1	.	3.4µM*	0%	3µM*	.	.
Cc1nnc(SC(C)C(=O)Nc2ccc(Cl)cc2Cl)[nH]c1=O (stereo not given)	1%	.	.	.	.	.
O=C1CC(N2CCN(c3nc4ccccc4s3)CC2)C(=O)N1c1cccc(F)c1 (stereo not given)	-1%	.	-54%	20%	36	-2
COc1cc(OC)cc(C(=O)N[C@H](C(=O)Nc2c(C)n(C)n(-c3ccccc3)c2=O)C(C)C)c1	-2%	.	.	.	.	.
Cc1cc(C(=O)NCc2ccco2)no1	4%	.	-2%	10%	59	7
SMILES	SARS PLpro yeast	Pf growth 96h	NS1 function inh	Pf growth 48h	Shiga inhibitor	Cycloheximide cs
Cn1cnnc1SCC(=O)Nc1ccc2nc(SCc3ccccc3Cl)sc2c1	13%	?	1%	-6%	+	19*
Cc1ccc(OCC(=O)N2CCCc3ccccc32)cc1	-1%	-2%	0%	?	33*	19
O=C(CC(CC(=O)c1ccccc1)C(=O)O)c1ccccc1	1%	11%	1%	.	-18	2
CN(CCOc1ccccc1)C(=O)c1cc(S(=O)(=O)N2CCCCC2)ccc1Cl	0%	?	.	2%	.	.
O=C1c2ccccc2C(Nc2ccc3c(c2)OCCO3)N1c1ccccn1 (stereo not given)	14%	32%	-14%	9.3µM*	70*	41*
N#Cc1ccccc1S(=O)(=O)N1CCN(CC(=O)NC(=O)NC2CCCCC2)CC1	1%	?	.	-9%	.	.
COC(=O)c1ccc(-n2c(C)cc(/C=N/Nc3nc(C)cc(=O)[nH]3)c2C)cc1	0%	13µM*	8%	8.3µM*	22	6
COc1ccc(/C(N)=N/OC(=O)c2ccc3c(c2)OCO3)cc1OC	-10%	?	-6%	?	-5	12
COc1ccc(/C=N/n2c(N)c(S(=O)(=O)c3cccs3)c3nc4ccccc4nc32)cc1OC	2%	.	5%	2.9µM*	-16	-2
CCOC(=O)C(=NCC1CCCO1)NNc1cc(Cl)ccc1Cl (stereo not given)	-8%	10µM*	-59%	?	-5	2
CC1(C)Oc2ccc3ccc(=O)oc3c2/C(=C/NNC(N)=S)C1=O	1%	24%	8%	0.83µM*	-10	-2
O=C(CCN1CCOCC1)N1c2ccccc2Sc2ccc(Cl)cc21	-4%	16%	11%	-8%	4	-7
Cc1[nH]c2ccccc2c1C(=O)C(C)OC(=O)c1ccc(Cl)nc1 (stereo not given)	1%	-34%	.	?	.	.
CCN(Cc1ccc(C#CCCO)cc1)CC1CCCN(CCc2cccc(OC)c2)C1 (stereo not given)	-8%	2.1µM*	-12%	?	1	1
COc1ccc(C)cc1NC(=S)N1CCN(c2ccccn2)CC1	-23%	1µM*	9%	25%	62*	35*
CS/C(N)=C(C#N)/C(C#N)=C(\N)SC	.	.	.	.	17	6
CC1(C)NC(=O)N(CCCCOc2ccc(Cl)cc2)C1=O	4%	?	-13%	.	-6	-3
COC(=O)N/N=C/c1cn(CCOc2cccc(OC)c2)c2ccccc12	-4%	?	5%	-1%	38	8
CC(C)[C@H](N)C(=O)NC[C@H]1CC[C@H](C(=O)N[C@@H](Cc2ccccc2)C(=O)O)CC1	2%	-35%	3%	-44%	2	-3
COc1ccc(OCC(=O)Nc2ccncc2)cc1	-1%	-15%	1%	-4%	-10	-2
COc1ccc(N2CCN(C(=O)CNC(=O)c3cccs3)CC2)cc1	6%	12%	-12%	18%	-4	1
N/C(=N\OC(=O)c1cccc2ccccc12)c1ccccn1	-5%	-9%	-74%	-9%	95*	57*
Cn1c(Cn2cnc3ccccc32)nnc1SCC(=O)CC(=O)Nc1ccccc1	4%	-23%	?	-20%	4	-6
Cc1onc(-c2ccccc2)c1C(=O)/C=C/N(C)C	1%	21%	0%	-2%	-8	-1
